# Bioassay records: PubChem, The Scripps Research Institute Molecular Screening Center
# Shown are actives, neighbours in structure and some others; about 4.2% of the full set was active somewhere.
# SMARCA2 act: increases SMARCA2 function in MMTV reporter cells; MG213 cells, MMTV-luciferase reporter, dexamethasone, overnight; activation, % at 9.1 µM; 370,000 tested, 1% active; in the data active means activation above about 7.8%;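 further: 0% = vehicle wells and 100% = reference activator wells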
# DAX1 inh: DAX1 (NR0B1) inhibition, primary screen; HEK293T StAR-luciferase reporter, SF-1/DAX-1 repression relief; inhibition, % at 6.8 µM; 370,000 tested, 1.1% active; AID 652010;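 active means inhibition above the mean over all tested compounds plus 3 SD, cut at about 3.6% in these data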;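 further: 0% = DAX-1 cells with DMSO and 100% = cells lacking DAX-1 with DMSO; higher inhibition means more luminescence from relief of DAX-1 repression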
# ssDAF12 agonist: activates DAF-12 receptor from parasite S. stercoralis. 370,000 tested, 1% active. activation, % at 6.8 µM. AID 652126. HEK293 ssDAF-12/GRIP1 lit1-tk-luc reporter, luminescence; % of 3 µM dafachronic acid response;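 active means activation above the mean over all tested compounds plus 3 SD, cut at about 0.9% in these data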;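 further: 0% = DMSO-only wells and 100% = 3 µM delta7-dafachronic acid wells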
# hgDAF-12 ag: hgDAF-12 agonism, primary luciferase screen. HEK293 GAL4-hgDAF12 UAS-luciferase reporter, agonist luminescence; normalized to butyrate control. activation, % at 6.8 µM. 370,000 tested, 1.8% active;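 active means activation above a cutoff set at the mean of all screened compounds plus 3 SD, cut at about 10% in these data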;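 further: 0% = DMSO wells and 100% = sodium butyrate wells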
# hcDAF12 agonist: H. contortus DAF-12 activation, primary screen; HEK293 hcDAF-12 lit1-tk-luc reporter, luminescence; 0% DMSO, 100% Δ7-dafachronic acid; activation, % at 6.8 µM; 370,000 tested, 1.4% active; AID 652067;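 active means activation above the mean of all tested compounds plus 3 SD, cut at about 5.5% in these data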;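 further: 100% = response to 3 µM Δ7-dafachronic acid high control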
# * hit, by the source's call; . = no result given.
SMILES,SMARCA2 act,DAX1 inh,ssDAF12 agonist,hgDAF-12 ag,hcDAF12 agonist
CCCCN1CC(COCc2ccccc2)Oc2cccc(Sc3ccc(OC)c(OC)c3)c2S1(=O)=O (stereo not drawn),-4,4.2*,-1,3,1
O=C(O)c1ccc(N/N=C/c2cccc(C(F)(F)F)c2)cc1,-1,4.4*,0,10,5
O=S1(=O)N[C@@H](Cc2ccccc2)COc2cccc(N3CCC[C@H]3CO)c21,-1,4.1*,-1,1,1
CC(C)CC(=O)N1CCN(C(=O)c2ccco2)CC1,-3,1,-1,2,5.7*
Cc1ccccc1NC(=S)NCCc1c[nH]c2ccccc12,2,-1,0,2,6.0*
O=[N+]([O-])c1ccc2[nH]nc(-c3ccccc3)c2c1,-2,0,-2,0,0
C[C@H](Cc1ccccc1)Nc1ncnc2c1ncn2[C@@H]1O[C@H](CO)[C@@H](O)[C@H]1O,3,3.8*,-1,1,-3
COc1ccccc1-c1cccc([C@@H]2C[C@H]3[C@H](CON3C)CN2C(C)=O)c1,-6,3.7*,-2,1,-1
CC(=O)/C=C/c1ccccc1O,2,-1,-1,-1,-1
CN[C@H]1C[C@H]2c3[nH]c4c(-c5cccc(C)c5)cccc4c3CCN2C(=O)[C@H]1[C@H](C)O,-2,1,-1,-1,2
COC(=O)c1sccc1NC(=O)Nc1ccc(Cl)c(Cl)c1,3,1,0,11*,4
COC(=O)N/N=C(\C)c1ccco1,-2,0,1,-3,0
CCCC1CCC2(CCC(=O)N2CCOC)CC1 (stereo not drawn),-4,2,-1,-1,-1
C[C@H](O)[C@@H]1C(=O)N2CCc3c([nH]c4c(-c5ccccc5)cccc34)[C@@H]2C[C@@H]1N(C)C(=O)Nc1ccccc1,-2,1,-1,-2,-1
COc1ccc(OC)c(N(CC(=O)Nc2ccc(NC(C)=O)cc2)S(C)(=O)=O)c1,-1,0,-1,0,-1
O=c1c(-c2nc3ccccc3s2)cccn1Cc1ccccc1,2,1,0,12*,1
O=C(O)CCC(=O)N1N=C(c2c(-c3ccccc3)c3cc(Cl)ccc3[nH]c2=O)CC1c1ccco1 (stereo not drawn),-1,0,-2,-1,-3
CN(C)S(=O)(=O)c1ccc(N2CCCC2)c(C(=O)Nc2nc3ccccc3s2)c1,1,1,1.9*,3,4
Nc1c2c(=O)[nH]c(O)cc2nn1-c1ccccc1,1,-1,1.2*,-1,5
COC(=O)[C@H]1C[C@@]2(N3CCCC3)c3ccccc3N[C@H]2N1S(=O)(=O)c1ccc([N+](=O)[O-])cc1,-1,0,-1,3,0
Nc1[nH]c(C(=O)c2ccccc2)c(-c2ccc(Br)cc2)c1C(=O)N1CCN(CCO)CC1,.,.,-2,3,0
O=C(Nc1ccc(Cl)cc1)c1ccc2c(=O)n3c(nc2c1)CCCCC3,-1,-1,-2,0,-4
O=C(CSc1nnc(-c2ccccc2F)n1-c1ccccc1)c1ccc2ccccc2c1,-4,0,-1,3,-1
CCCc1cc(C(=O)Nc2nccs2)cs1,6,3,-1,12*,4
COc1ccc2c(C(=O)c3ccc(C)cc3)n(CCCC(N)=O)[n+]([O-])c2c1,2,0,0,1,6.1*
SMILES,SMARCA2 act,DAX1 inh,ssDAF12 agonist,hgDAF-12 ag,hcDAF12 agonist
c1ccc(CN2CCN(Cc3nnc(-c4ccccc4)o3)CC2)cc1,7.9*,0,-2,-1,-1
COC(=O)C1=C(C)N(Cc2ccc(C(F)(F)F)cc2)C(=NCc2ccc(OC)cc2)NC1c1ccccc1 (stereo not drawn),-9,-2,-1,-1,-1
O=C(NC1CC(=O)c2sccc21)c1ccc(Cl)cc1Cl (stereo not drawn),8,3.7*,0,10,1
COc1ccc(N=Nc2c(C)[nH]c3ccccc23)cc1,-1,-1,-1,4,3
COC(=O)C1CCCN(C(=O)C2CCN(S(=O)(=O)c3ccc([N+](=O)[O-])cc3)CC2)C1 (stereo not drawn),-2,-2,-2,1,-1
O=[N+]([O-])c1ccc(N2CCN(Cc3ccccc3)CC2)c2c1no[n+]2[O-],-9,-6,-2,-13,-5
